Test results taken from ChEMBL document CHEMBL3988442, “University of Dundee, Small-Polar-MMV Screening Library” (2021).
Hit rate of the full screen: of about 48,000 compounds, about 13,000 (27%) showed an effect of 50% or more. The list shows a part of the results.

Tested on: Wolbachia pipientis
Experiment: Anti-Wolbachia Cell-Based Screen
Type: functional
Set-up: scale not given: in the data most compounds retested in dose-response had high values
Details: 5 µM

Row | SMILES | Percent Effect
1 | CCS(=O)(=O)N1CCc2ccc(NC(=O)Nc3cccc(C#N)c3)cc21 | 97.92%
2 | CC(=O)N1CCC(CCNC(C)Cc2ccc(F)cc2)CC1 (stereo unspecified) | 3.455%
3 | O=C(C1CCCCC1)N1CCO[C@@H]2CNC[C@@H]21 | -9.765%
4 | COc1ncccc1CN1CC[C@H]2[C@H]1CCN2CCN(C)C.O=C(O)C(F)(F)F.O=C(O)C(F)(F)F.O=C(O)C(F)(F)F.O=C(O)C(F)(F)F | -2.708%
5 | Cc1cccc(CN2C[C@@H]3OCCN(C)[C@@H]3C2)n1 | 7.406%
6 | COCCN1CCC2(COCc3cnc(-c4ccccc4)nc32)C1.O=C(O)C(F)(F)F (stereo unspecified) | 89.12%
7 | Cc1noc(C)c1CN1C[C@H](OCC(=O)N(C)C)[C@H]2COC[C@H]21.O=C(O)C(F)(F)F | -5.936%
8 | Cc1ccc(Cl)cc1-n1nnnc1C1(N2CCCC2)CCCCC1 | -13.17%
9 | CC(C)CCC(=O)N1C[C@H]2CCN[C@H]2C1 | 107.3%
10 | Cc1cc(C)n2nc(C(=O)N[C@H]3C[C@H]4CN(C)CCN4C3)cc2n1 | -14.62%
11 | CC(C)=CCN1C[C@H]2CC[C@@H]1CN(C(=O)c1c[nH]c(=O)c(Cl)c1)C2 | -5.36%
12 | CCn1ccnc1CN1CCNCC1C.Cl.Cl (stereo unspecified) | 0.9214%
13 | CCN1CCNC(=O)C12CCN(C(=O)Cc1ccccn1)CC2 | 118.9%
14 | Cc1noc(C)c1CN1CC2(CCCCN2C)CC1=O.O=C(O)C(F)(F)F (stereo unspecified) | -9.804%
15 | N#CC1(c2ccccc2)CCN(C(=O)C2CCCN(CC(N)=O)C2)CC1 (stereo unspecified) | -8.527%
16 | Fc1cnc(N2CCOCC3(CCCNC3)C2)nc1 (stereo unspecified) | -3.763%
17 | Cc1cccc(CN2C[C@@H]3OCCN(S(=O)(=O)N(C)C)[C@@H]3C2)n1 | 2.928%
18 | Cc1ccc(CN2C[C@@H]3CN(c4ncc(F)cn4)C[C@@H]3C2)cc1.O=C(O)C(F)(F)F | 6.106%
19 | CNS(=O)(=O)CC(=O)NC(C)Cc1ccc(Br)cc1 (stereo unspecified) | -6.603%
20 | O=S1(=O)C[C@@H]2[C@H](C1)N(Cc1ccoc1)CCN2Cc1ccncc1 | -1.69%
21 | CN1C(=O)CC2(CCNCC2)c2ccccc21 | -12.38%
22 | CC(C)N(C)Cc1cncc2c1CCN(CC1CC1)C2.Cl.Cl.Cl | 102.9%
23 | Cc1ncccc1OCC(=O)N1CCN[C@H]2CS(=O)(=O)C[C@H]21 | -3.722%

Row | SMILES | Percent Effect
24 | COc1ccc(F)cc1C(=O)C1CCCN(Cc2cnc(C)s2)C1 (stereo unspecified) | -11.09%
25 | CS(=O)(=O)N1CCC(Nc2ccc(C#N)c(C(F)(F)F)c2)CC1 | -23.63%
26 | C[C@@H]1C[C@H]2CN(Cc3nccs3)C[C@H]2O1.O=C(O)C(F)(F)F | -5.34%
27 | Cc1noc([C@]23COC[C@H]2CN(Cc2cc(C)on2)C3)n1.O=C(O)C(F)(F)F | 2.509%
28 | CN(Cc1nc(C2CC2)no1)C(=O)CN1CC(c2ccccc2)CC1=O (stereo unspecified) | -16.31%
29 | CC(Cn1ccnc1)NCc1csc2c1CCCC2 (stereo unspecified) | -4.512%
30 | CN1CCCC1c1ccc(N2CCOCC2)cn1 (stereo unspecified) | 81.49%
31 | COc1cccc(CC(C)NC(=O)NCCc2cccnc2)c1 (stereo unspecified) | -9.147%
32 | CC(=O)N1CC[C@H]2N(C)CC[C@@]2(C(=O)Nc2cccnc2)CC1 | 115.3%
33 | CNC(=O)c1ccc2c(c1)C1(CCN(CCOC)CC1)C(=O)N2.O=C(O)C(F)(F)F | 94.3%
34 | CN(C)C(=O)[C@H]1CC[C@@H]2[C@@H](CCN2Cc2ccccn2)O1.O=C(O)C(F)(F)F.O=C(O)C(F)(F)F | 1.437%
35 | Cc1cccc(CN2C[C@H](OCc3ccccn3)[C@H]3COC[C@H]32)n1.O=C(O)C(F)(F)F.O=C(O)C(F)(F)F | 114.7%
36 | COCCN1CCO[C@H]2CN(C(=O)c3ccncc3F)C[C@H]21.O=C(O)C(F)(F)F | -13.21%
37 | Cc1cccc(CN2CCO[C@H]3[C@H](Oc4ccccn4)CC[C@@H]32)n1.O=C(O)C(F)(F)F.O=C(O)C(F)(F)F.O=C(O)C(F)(F)F | -5.124%
38 | COc1ccccc1OCCCN1CC=C(c2cnn(C)c2)CC1 | 5.6%
39 | Fc1cnccc1CN1CCC2(CCN2c2ncccn2)C1.O=C(O)C(F)(F)F (stereo unspecified) | -1.377%
40 | CN1CCCC(c2ccc(N3CCOCC3)cn2)C1.Cl (stereo unspecified) | 96.78%
41 | CN(C)CCN1CCO[C@H]2CN(Cc3ccccn3)C[C@H]21.O=C(O)C(F)(F)F.O=C(O)C(F)(F)F.O=C(O)C(F)(F)F.O=C(O)C(F)(F)F | 10.34%
42 | O=C(C[C@@H]1COC[C@H]2CN(CC3CC3)C[C@@H]12)NCc1cccnc1.O=C(O)C(F)(F)F.O=C(O)C(F)(F)F | 86.58%
43 | O=C(O)C(F)(F)F.c1cnc(N2C[C@H]3CCN(Cc4ccncc4)C[C@H]3C2)nc1 | 87.9%
44 | Cl.O=C1NC2(CCNCC2)CC1c1ccccc1 (stereo unspecified) | -38.6%
45 | CCn1ncc(CN2CCCC(C(=O)c3ccc(Cl)cc3)C2)c1C (stereo unspecified) | -8.229%
46 | COCCn1cncc1Cn1ncc2ccccc2c1=O | 103.5%

Row | SMILES | Percent Effect
47 | O=C(O)C(F)(F)F.O=C(O)C(F)(F)F.c1ccc(OCC2C[C@@H]3[C@@H](C2)OCCN3CC2CCOCC2)nc1 (stereo partly specified) | 96.17%
48 | CC(C)C(=O)N1CCCC2(CCCN2Cc2cccnc2)C1 (stereo unspecified) | -11.99%
49 | COc1ccc(CNC(C)Cn2cccn2)cc1F (stereo unspecified) | 80.61%
50 | CCc1noc(C(C)N2CCNCC2)n1 (stereo unspecified) | 13%
51 | CN(C)C(=O)CN1CCCC12CCCN(c1ncc(F)cn1)C2.O=C(O)C(F)(F)F (stereo unspecified) | 0.08141%
52 | Cc1noc(C)c1CN1C[C@@H]2CC(F)(F)C[C@@H]2C1.O=C(O)C(F)(F)F | 103.5%
53 | CC(=O)C1(c2ccccc2)CCN(C(=O)CC2CNCCO2)CC1 (stereo unspecified) | 5.115%
54 | Cc1nocc1C(=O)N1CCOC2(COCCN(C(C)C)C2)C1.O=C(O)C(F)(F)F (stereo unspecified) | 91.68%
55 | O=S(=O)(c1ccc(Cl)cc1)N1C[C@@H]2CCN[C@@H]2C1 | -24.32%
56 | O=C1N(Cc2ccccn2)C[C@H]2CN(C3CCOCC3)CCN12 | 0.5644%
57 | CCN1CCN(C)C2(CCN(Cc3cccc(C)n3)CC2)C1=O.O=C(O)C(F)(F)F.O=C(O)C(F)(F)F | -10.53%
58 | COCCN1C[C@H]2CCC[C@@H](CNc3ncccn3)[C@H]2C1.O=C(O)C(F)(F)F.O=C(O)C(F)(F)F | 1.407%
59 | Cc1nc(C(C)C)sc1C(=O)N1CCN(C2CN3CCC2CC3)CC1 (stereo unspecified) | 76.14%
60 | CN1[C@@H](C(=O)NCC2CC2)C[C@@H]2CN(c3ncccn3)C[C@@H]21 | -3.694%
61 | CO[C@@H]1CCN(c2ncc(F)cn2)[C@@H]2CN(CC3CC3)C[C@@H]21 | 9.085%
62 | CC(C)COC(=O)N1CCC2(CCNC2)C1.Cl (stereo unspecified) | -11.51%
63 | COCCN1C[C@@H](C)[C@@]2(COCCN(C(=O)c3ccno3)C2)C1.O=C(O)C(F)(F)F | 2.349%
64 | CN1CCN(C[C@H]2CN3CC[C@H]2C[C@@H]3CNC(=O)c2ccco2)CC1 | -8.219%
65 | CC(C)c1nccc([C@H]2C[C@@H]3CCN(Cc4ccco4)C[C@H]3O2)n1 | -3.761%
66 | N#Cc1cnc2ccccc2c1N1CCNCC1 | -0.76%
67 | CN(C)CCN1CCCC12CCN(C(=O)c1ccncc1)CC2.O=C(O)C(F)(F)F.O=C(O)C(F)(F)F | 105%
68 | Cc1cccc(CN2CC3C[C@]3(NC(=O)c3cccc(F)c3)C2)n1.O=C(O)C(F)(F)F (stereo partly specified) | -4.676%
69 | CC(C)n1[nH]c(=O)c2c1NC(=O)CSC2c1ccc(OCC(N)=O)cc1 (stereo unspecified) | 116.2%

Row | SMILES | Percent Effect
70 | COCCn1c(C(=O)NC(C(N)=O)C(C)C)cc2ccccc21 (stereo unspecified) | -3.087%
71 | CCc1ncc(CN2C[C@H]3CC[C@@H]2CN(C(=O)C2CCC2)C3)cn1 | -5.818%
72 | CC(C)c1nc(CC(=O)N2CCN(C)CC2c2ccccc2)cs1 (stereo unspecified) | 13.34%
73 | Cl.O=C(NCC1CCCCC1)N1C[C@@H]2C[C@H]1CN2 | -10.23%
74 | COc1cccc(C2SCC(=O)Nc3ccsc32)c1OC (stereo unspecified) | -5.826%
75 | Cn1nc(-c2cccs2)cc1[C@H]1CN2CC[C@H]1C[C@@H]2CNS(C)(=O)=O | -2.456%
76 | Cn1cc(CN2C[C@H]3CCC[C@@H](CNc4ncccn4)[C@H]3C2)cn1.O=C(O)C(F)(F)F | 111.9%
77 | COc1cc(OC)cc(C2SCC(=O)Nc3ccsc32)c1 (stereo unspecified) | -4.704%
78 | Cc1noc(C)c1CN1CC[C@@H]2O[C@@H](COCC(C)C)CC[C@@H]21.O=C(O)C(F)(F)F | -18.54%
79 | CCN(CC)C(=O)C1CCC2(CCNCC2)CO1.Cl (stereo unspecified) | 2.217%
80 | Cc1cnc(N2CCCC3(CCCN(C)C3)C2)nc1 (stereo unspecified) | -6.547%
81 | O=C(N[C@H]1CN(Cc2cccs2)[C@@H]2CCCO[C@H]12)c1cccnc1.O=C(O)C(F)(F)F.O=C(O)C(F)(F)F | -1.494%
82 | CC(C)(C)c1n[nH]c(C2CN(CC3CCC3)CCO2)n1 (stereo unspecified) | 7.516%
83 | CC(C)NC(=O)NC[C@H]1C[C@@H]2CCN1C[C@@H]2CN(C)c1ccccc1 | -10.33%
84 | Fc1cnc(N2CCN3C[C@H](Oc4cccnc4)C[C@H]3C2)nc1.O=C(O)C(F)(F)F.O=C(O)C(F)(F)F.O=C(O)C(F)(F)F | 90.39%
85 | Cc1cnc(N2CCCC3(CCCN3CC(=O)N(C)C)C2)nc1.O=C(O)C(F)(F)F (stereo unspecified) | -1.71%
86 | CCCn1ncc(CN2CCCC(C(=O)c3ccc(SC)cc3)C2)c1C (stereo unspecified) | -6.021%
87 | CC(C)CN1C[C@H]2C[C@H](C(=O)NCc3cccnc3)[C@@H](C1)O2 | -10.23%
88 | COCCN1CCC2(COCc3cnc(N(C)C)nc32)C1.O=C(O)C(F)(F)F (stereo unspecified) | 1.083%
89 | O=C(O)C(F)(F)F.O=C(O)C(F)(F)F.O=C(O)C(F)(F)F.c1ccc(CN2C[C@@H]3CCCO[C@@H]3[C@H](Nc3ccccn3)C2)nc1 | -7.621%
90 | CCS(=O)(=O)N1CCc2c(COCCN(C)C)cncc2C1.O=C(O)C(F)(F)F.O=C(O)C(F)(F)F | 97.71%
91 | CN1CCN(Cc2ccco2)Cc2cccnc21 | 10.4%
